Experimental data reported in PubChem BioAssay (NCATS).
Inconclusive results are not listed. The source made the active and inactive calls. The call rests on the fitted dose curve; in most records, active means well fitted curve in the direction sought with a large enough effect; inconclusive means small, poorly fitted or top-dose-only effect, or another doubt; inactive means no such curve, though single readings can be large; an effect the other way counts as inactive or inconclusive.

assay: Cellular Toxicity (caspase-3) N2a (AID 665); conditions: N2a cells, luminescence, normalized: DMSO 0%, 10 µM staurosporine 100%; series mostly up to 92.2 µM; caspase-3 activation: at the top concentration;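 further: compound exposure lasted 16 h at 37 °C before readout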
Outline: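 Caspase-3/7 activation, measured as increased luminescence from aminoluciferin release, is quantified in mouse N2a cells exposed to compounds for 16 h. Values are normalized to DMSO and 10 uM staurosporine, with AC50 derived by Hill modelling.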

**Q.** Which “caspase-3 activation” value does the source give for CCCN(CCC)C(=O)SCC here?
**A.** -0.85% (inactive)

**Q.** With COc1ccc2nc(N)sc2c1 as the compound, how does the “caspase-3 activation” value read?
**A.** -9.67% (inactive)

**Q.** For ClCCCl, which “caspase-3 activation” value is on record?
**A.** 2.05% (inactive)

**Q.** With CCC(O)OC(O)CC (configuration not stated) as the compound, how does the outcome read?
**A.** inactive

**Q.** For C=Cc1ccccc1Cl, which “caspase-3 activation” value is on record?
**A.** -0.268% (inactive)

**Q.** For c1ccc2c(c1)c1cccc3ccc4cccc2c4c31, which “caspase-3 activation” value is on record?
**A.** -3.27% (inactive)

**Q.** With Cc1cccc([N+](=O)[O-])c1C as the compound, how does the “caspase-3 activation” value read?
**A.** 4.99% (inactive)

**Q.** With CCCCCCCCO as the compound, how does the “caspase-3 activation” value read?
**A.** -3.26% (inactive)

**Q.** With CC(C)=CCCC(C)CCO (configuration not stated) as the compound, how does the “caspase-3 activation” value read?
**A.** 0.432% (inactive)

**Q.** With O=[N+]([O-])c1cccc(Cl)c1Cl as the compound, how does the “caspase-3 activation” value read?
**A.** 0.551% (inactive)

**Q.** With CCO[Si](CCCN)(OCC)OCC as the compound, how does the “caspase-3 activation” value read?
**A.** -1.4% (inactive)

**Q.** With Clc1cc(Cl)c(Cl)cc1Cl as the compound, how does the “caspase-3 activation” value read?
**A.** -1.11% (inactive)

**Q.** Which “caspase-3 activation” value does the source give for CCO here?
**A.** 1.24% (inactive)

**Q.** Which outcome does the source give for C=CC(=O)OCCOCCOCCOCCOC(=O)C=C here?
**A.** inactive

**Q.** For Clc1cc(Cl)c(Cl)c(Cl)c1Cl, which “caspase-3 activation” value is on record?
**A.** 3.56% (inactive)

**Q.** For CCCCC(CC)CN (configuration not stated), which outcome is on record?
**A.** inactive

**Q.** With O=NO as the compound, how does the outcome read?
**A.** inactive

**Q.** Which “caspase-3 activation” value does the source give for c1ccc2c(c1)[nH]c1ccccc12 here?
**A.** -2.99% (inactive)

**Q.** With OCCNCCO as the compound, how does the “caspase-3 activation” value read?
**A.** 2.01% (inactive)

**Q.** Which “caspase-3 activation” value does the source give for Nc1ccc(Cl)cc1Cl here?
**A.** 2.67% (inactive)

**Q.** For CCC(C)c1ccccc1O (configuration not stated), which outcome is on record?
**A.** inactive

**Q.** For CC1=CC(C)(C)Nc2ccccc21, which outcome is on record?
**A.** inactive

**Q.** For CN(C)C=O, which outcome is on record?
**A.** inactive

**Q.** Which “caspase-3 activation” value does the source give for Cc1ccc(N)c([N+](=O)[O-])c1 here?
**A.** -1.15% (inactive)

**Q.** For CCCCOCCO, which outcome is on record?
**A.** inactive

**Q.** With CC(=O)OC/C=C(\C)CCC=C(C)C as the compound, how does the “caspase-3 activation” value read?
**A.** -0.835% (inactive)

assay: Cellular Toxicity (caspase-3) NIH 3T3 (AID 666); conditions: NIH 3T3 caspase-3 activation, apoptosis/toxicity, 0% DMSO, 100% is 100 µM tamoxifen; series mostly up to 92.2 µM; caspase-3 activation: at the top concentration;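 further: caspase signal read after 16 h compound exposure; 0% = DMSO basal and 100% = 100 µM tamoxifen stimulation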
Outline: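 Cells were plated at 1000 per well and incubated 5 hr at 37°C, then compound was added for 16 hr. Caspase-Glo 3/7 reagent followed for 20 min at room temperature before luminescence was read.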

**Q.** For CCCN(CCC)C(=O)SCC, which “caspase-3 activation” value is on record?
**A.** -1.97% (inactive)

**Q.** Which “caspase-3 activation” value does the source give for COc1ccc2nc(N)sc2c1 here?
**A.** -17.4% (inactive)

**Q.** Which “caspase-3 activation” value does the source give for ClCCCl here?
**A.** 3.75% (inactive)

**Q.** With CCC(O)OC(O)CC (configuration not stated) as the compound, how does the outcome read?
**A.** inactive

**Q.** For C=Cc1ccccc1Cl, which “caspase-3 activation” value is on record?
**A.** -2.13% (inactive)

**Q.** With c1ccc2c(c1)c1cccc3ccc4cccc2c4c31 as the compound, how does the “caspase-3 activation” value read?
**A.** 0.182% (inactive)

**Q.** Which “caspase-3 activation” value does the source give for Cc1cccc([N+](=O)[O-])c1C here?
**A.** 3.91% (inactive)

**Q.** Which “caspase-3 activation” value does the source give for CCCCCCCCO here?
**A.** -1.96% (inactive)

**Q.** With CC(C)=CCCC(C)CCO (configuration not stated) as the compound, how does the “caspase-3 activation” value read?
**A.** 2.25% (inactive)

**Q.** For O=[N+]([O-])c1cccc(Cl)c1Cl, which “caspase-3 activation” value is on record?
**A.** 0.964% (inactive)

**Q.** Which “caspase-3 activation” value does the source give for CCO[Si](CCCN)(OCC)OCC here?
**A.** 3.2% (inactive)

**Q.** Which “caspase-3 activation” value does the source give for Clc1cc(Cl)c(Cl)cc1Cl here?
**A.** -5.54% (inactive)

**Q.** Which “caspase-3 activation” value does the source give for CCO here?
**A.** -3.03% (inactive)

**Q.** Which outcome does the source give for C=CC(=O)OCCOCCOCCOCCOC(=O)C=C here?
**A.** inactive

**Q.** For Clc1cc(Cl)c(Cl)c(Cl)c1Cl, which “caspase-3 activation” value is on record?
**A.** -2.1% (inactive)

**Q.** With CCCCC(CC)CN (configuration not stated) as the compound, how does the outcome read?
**A.** inactive

**Q.** For O=NO, which outcome is on record?
**A.** inactive

**Q.** Which “caspase-3 activation” value does the source give for c1ccc2c(c1)[nH]c1ccccc12 here?
**A.** -5.56% (inactive)

**Q.** Which “caspase-3 activation” value does the source give for OCCNCCO here?
**A.** -2.02% (inactive)

**Q.** With Nc1ccc(Cl)cc1Cl as the compound, how does the “caspase-3 activation” value read?
**A.** 4.1% (inactive)

**Q.** For CCC(C)c1ccccc1O (configuration not stated), which outcome is on record?
**A.** inactive

**Q.** With CC1=CC(C)(C)Nc2ccccc21 as the compound, how does the outcome read?
**A.** inactive

**Q.** Which outcome does the source give for CN(C)C=O here?
**A.** inactive

**Q.** Which “caspase-3 activation” value does the source give for Cc1ccc(N)c([N+](=O)[O-])c1 here?
**A.** -5% (inactive)

**Q.** With CCCCOCCO as the compound, how does the outcome read?
**A.** inactive

**Q.** With CC(=O)OC/C=C(\C)CCC=C(C)C as the compound, how does the “caspase-3 activation” value read?
**A.** 3.22% (inactive)
